# Laboratory results from PubChem BioAssay AID720517 (National Center for Advancing Translational Sciences (NCATS), 2013).
# Results filed as inconclusive are left out. Where a call stands in place of a potency, no number is given. Calls of active or inactive are those of the source. The call rests on the fitted dose curve; in most records, active means well fitted activation curve with a large enough effect; inconclusive means small, poorly fitted or top-dose-only effect; inactive means flat fitted curve, though single readings scatter.
# Test: qHTS for Inhibitors of Cell Surface uPA Generation: FP59 Counterscreen for Cherry-picked Compounds
# Conditions: FP59 anthrax toxin cytotoxicity counterscreen, cells; series mostly up to 115 µM
# Potency means the concentration at half of the fitted maximal effect.
row,SMILES,Potency
1,COc1ccc(C(=O)CC(=O)C(=O)Nc2ccccc2)cc1,inactive
2,CN(C)S(=O)(=O)c1cccc(C(=O)OCC(=O)NCc2ccc3c(c2)OCO3)c1,inactive
3,CCOC(=O)C1CCN(S(=O)(=O)c2c[nH]c(=O)[nH]c2=O)CC1,inactive
4,CCCN1CCN(C(=O)CCCn2c(C)c3cnn(-c4ccccc4)c(=O)c3c2C)CC1,inactive
5,Cc1ccc(N2C(=O)c3ccccc3C2(O)c2ccccc2)cc1 (stereo not drawn),inactive
6,C[C@@H](NC(=O)c1nc[nH]c1C(=O)NCc1ccc(CNC(=O)OC(C)(C)C)cc1)c1ccccc1,58.5 µM (active)
7,O=C(c1ccco1)N1CCN(c2ncccn2)CC1,inactive
8,Cc1ccc(NC(=O)CSc2nncn2N)cc1C,inactive
9,COCCOc1ccc(C(F)(F)F)cc1NC(=O)COC(=O)Cc1c[nH]c2ccccc12,inactive
10,O=C(NCc1ccc(F)cc1)c1cc(S(=O)(=O)N2CCCCC2)ccc1N1CCOCC1,inactive
11,CSc1nc(N)nc2c1ncn2CC(=O)NCC1CCCO1 (stereo not drawn),inactive
12,O=C(Nn1cnnc1)c1ccc(Cl)c(Cl)c1,inactive
13,O=C(NNC(=O)c1ccc2ccccc2c1)Nc1ccc(F)cc1,inactive
14,O=C(CNS(=O)(=O)c1ccc(F)cc1)Nc1ccccc1,inactive
15,COc1cc(C(=O)Nc2nnc(C)s2)cc(OC)c1OC,inactive
16,COc1cc(C2/C(=C(\O)c3ccc4c(c3)CC(C)O4)C(=O)C(=O)N2CC2CCCO2)cc(OC)c1OC (stereo not drawn),inactive
17,Cc1cc(C)cc(S(=O)(=O)c2cn(C)c3cc(N4CCN(C)CC4)c(F)cc3c2=O)c1,inactive
18,Cc1cc(N)n(Cc2ccc(Cl)cc2)n1,inactive
